molecular target: T1, GST-Nv-NF-kB (Ser allele) (Nematostella vectensis, UniProt A7UNT2 2-411); assay: protein-binding microarray (PBM); PBM: ~300 nM protein, 6 mM HEPES pH 7.8, 80 mM KCl, 0.5 mM EDTA, 0.5 mM EGTA, 6% glycerol, 35 ng/ul poly-dIdC, 1% milk, 1 h, room temperature; Ap Aiptasia and Nv Nematostella (sea anemones) / Co Capsaspora / Aq Amphimedon (sponge) / Dm Drosophila / Hu human; RHD is the Rel homology domain; high values mean tight binding; details: dsDNA, one strand shown
T1 sequence: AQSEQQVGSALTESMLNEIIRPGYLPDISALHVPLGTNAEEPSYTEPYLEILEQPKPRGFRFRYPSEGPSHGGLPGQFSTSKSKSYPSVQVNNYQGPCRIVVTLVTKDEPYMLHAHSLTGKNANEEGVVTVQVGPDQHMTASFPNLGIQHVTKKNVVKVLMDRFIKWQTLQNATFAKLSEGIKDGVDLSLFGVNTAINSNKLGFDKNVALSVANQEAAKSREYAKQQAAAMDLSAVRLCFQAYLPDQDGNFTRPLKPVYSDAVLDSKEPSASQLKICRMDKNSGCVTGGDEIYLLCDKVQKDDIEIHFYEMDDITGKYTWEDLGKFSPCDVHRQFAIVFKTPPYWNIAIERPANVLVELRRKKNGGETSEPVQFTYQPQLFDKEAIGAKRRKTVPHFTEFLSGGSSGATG

Row | Sequence | binding signal [z-score]
1 | CCGATTAACATCAAACCCCCCCCTGATGTTAATCGGGTCTTGATTCGCTTGACGCTGCTG | 5.04
2 | CCGATTAACATCAGGGGACTTCATGATGTTAATCGGGTCTTGATTCGCTTGACGCTGCTG | 6.12
3 | CCGATTAACATCAACACTCCCCCTGATGTTAATCGGGTCTTGATTCGCTTGACGCTGCTG | 5.61
4 | CCGATTAACATCAAGGAATTCCCTGATGTTAATCGGGTCTTGATTCGCTTGACGCTGCTG | 6.37
5 | CCGATTAACATCATCAGGGGGGATGATGTTAATCGGGTCTTGATTCGCTTGACGCTGCTG | 3.78
6 | CCGATTAACATCAGGGGGGGAACTGATGTTAATCGGGTCTTGATTCGCTTGACGCTGCTG | 6.12
7 | CCGATTAACATCAGAATACCCCCTGATGTTAATCGGGTCTTGATTCGCTTGACGCTGCTG | 6.16
8 | CCGATTAACATCAGGGGGGGACATGATGTTAATCGGGTCTTGATTCGCTTGACGCTGCTG | 4.34
9 | CCGATTAACATCACCCCCCCCCGTGATGTTAATCGGGTCTTGATTCGCTTGACGCTGCTG | 5.34
10 | CCGATTAACATCAATCCCCCCCCTGATGTTAATCGGGTCTTGATTCGCTTGACGCTGCTG | 6.45
11 | CCGATTAACATCAAAAAAACCCTTGATGTTAATCGGGTCTTGATTCGCTTGACGCTGCTG | 5.27
12 | CCGATTAACATCAGGAGTCCCCCTGATGTTAATCGGGTCTTGATTCGCTTGACGCTGCTG | 5.14
13 | CCGATTAACATCAAAAAATCACCTGATGTTAATCGGGTCTTGATTCGCTTGACGCTGCTG | 5.57
14 | CCGATTAACATCAAGGGAATTCCTGATGTTAATCGGGTCTTGATTCGCTTGACGCTGCTG | 6.53
15 | CCGATTAACATCAAATGTGGGAATGATGTTAATCGGGTCTTGATTCGCTTGACGCTGCTG | 1.31
16 | CCGATTAACATCAGTTGTCCCGCTGATGTTAATCGGGTCTTGATTCGCTTGACGCTGCTG | 1.42
17 | CCGATTAACATCAGGGGATATAATGATGTTAATCGGGTCTTGATTCGCTTGACGCTGCTG | 6.48
18 | CCGATTAACATCAAAAAACCCCGTGATGTTAATCGGGTCTTGATTCGCTTGACGCTGCTG | 6.46
19 | CCGATTAACATCAGGGGACGTTATGATGTTAATCGGGTCTTGATTCGCTTGACGCTGCTG | 4.91
20 | CCGATTAACATCAGAAACTTCCCTGATGTTAATCGGGTCTTGATTCGCTTGACGCTGCTG | 4.61

Row | Sequence | binding signal [z-score]
21 | CCGATTAACATCACCTCCCCCCCTGATGTTAATCGGGTCTTGATTCGCTTGACGCTGCTG | 4.34
22 | CCGATTAACATCAGGGGGAGGGATGATGTTAATCGGGTCTTGATTCGCTTGACGCTGCTG | 4.98
23 | CCGATTAACATCAAGAAAATCCCTGATGTTAATCGGGTCTTGATTCGCTTGACGCTGCTG | 4.75
24 | CCGATTAACATCAGGGACGCCCCTGATGTTAATCGGGTCTTGATTCGCTTGACGCTGCTG | 3.51
25 | CCGATTAACATCACGAAAACCCCTGATGTTAATCGGGTCTTGATTCGCTTGACGCTGCTG | 5.71
26 | CCGATTAACATCAGTACCGCGAATGATGTTAATCGGGTCTTGATTCGCTTGACGCTGCTG | 1.29
27 | CCGATTAACATCAGGAAATACCCTGATGTTAATCGGGTCTTGATTCGCTTGACGCTGCTG | 6.46
28 | CCGATTAACATCAAAATGCCCCCTGATGTTAATCGGGTCTTGATTCGCTTGACGCTGCTG | 4.81
29 | CCGATTAACATCACACTCCCCCCTGATGTTAATCGGGTCTTGATTCGCTTGACGCTGCTG | 4.56
30 | CCGATTAACATCAATCCACCCCCTGATGTTAATCGGGTCTTGATTCGCTTGACGCTGCTG | 3.94
31 | CCGATTAACATCAGGACTGCCCCTGATGTTAATCGGGTCTTGATTCGCTTGACGCTGCTG | 1.72
32 | CCGATTAACATCAGGAAAGCCCCTGATGTTAATCGGGTCTTGATTCGCTTGACGCTGCTG | 6.08
33 | CCGATTAACATCAAAAAGCCCCGTGATGTTAATCGGGTCTTGATTCGCTTGACGCTGCTG | 6.26
34 | CCGATTAACATCAACTATCCCCCTGATGTTAATCGGGTCTTGATTCGCTTGACGCTGCTG | 5.03
35 | CCGATTAACATCAAGGGGGGAACTGATGTTAATCGGGTCTTGATTCGCTTGACGCTGCTG | 6.05
36 | CCGATTAACATCAGGAACCCCCCTGATGTTAATCGGGTCTTGATTCGCTTGACGCTGCTG | 5.44
37 | CCGATTAACATCAGGGGGTTATATGATGTTAATCGGGTCTTGATTCGCTTGACGCTGCTG | 6.26
38 | CCGATTAACATCAGAAAAACACCTGATGTTAATCGGGTCTTGATTCGCTTGACGCTGCTG | 4.39
39 | CCGATTAACATCAAAAAACCCCATGATGTTAATCGGGTCTTGATTCGCTTGACGCTGCTG | 6.05
40 | CCGATTAACATCAGGGGGGAGAATGATGTTAATCGGGTCTTGATTCGCTTGACGCTGCTG | 6.04

Reference: article PMC5700166
